Screening results deposited in PubChem by National Center for Advancing Translational Sciences (NCATS).
Compounds with a hit are over-represented: about 1.4% of the library has one in this group of screens.
p53 reactivation: re-activators of mutant p53. Potency, µM (doses to about 92.2 µM), for inactives: top-dose activity change, positive = activation, most hits filed as activators. hit rate 0.063% among 320,000. H1299 p53-A138V BP100-luciferase reporter, luminescence, 24 h; also: potency is read from the fitted curve at half-maximal effect; % of control where 0% means no effect; nearly all actives have a fitted effect of over 45% in size
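H1299 (p53-null), stable ts p53-A138V + BP100-Luc; 1000 cells/well, Opti-MEM/10% FBS; cpd 4 pt, 1:5; 24 h, 37 deg C, 5% CO2; detection reagent 10 min RT; luminescence.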
Mm-Cpn inhibitor: blocks the Methanococcus maripaludis chaperonin Mm-Cpn; purified Mm-Cpn ATPase, ADP Transcreener TR-FRET; Potency, µM (series often up to 76.9 µM), for inactives: at the top dose activity, negative = inhibition, most hits filed as inhibitors; hit rate 0.031% among 330,000; AID 504842; also: potency is read from the fitted curve at half-maximal effect; % is scaled to controls: 0 for no effect and ±100 for the full control effect; nearly all actives have a fitted effect of over 80% in size
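Inhibition of chaperonin ATP hydrolysis is measured as reduced ADP production, detected by competitive TR-FRET in which signal falls with ADP. Final enzyme 25 nM and ATP 10 uM, reacted 30 min at 37°C.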
PINK1 modulator: PINK1 expression modulation; PINK1 immunofluorescence, high-content cytometry, 24 h; Potency, µM (series often up to 76.6 µM), for inactives: top-dose activation (PINK1 increase), usual class: activators; hit rate 0.2% among 410,000; active = well fitted activation curve with a large enough effect; inconclusive = small, poorly fitted or top-dose-only effect; cell line not stated here; also: potency is read from the fitted curve at half-maximal effect; % of control where 0% means no effect; nearly all actives have a fitted effect of over 65% in size
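Measures PINK1 amount and localization on or inside mitochondria by immunofluorescence. Stable cells get compounds at 5 concentrations for 24 hours before fixation and staining; CCCP controls included.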
S-ASM inh: human S-ASM enzyme inhibition; Potency, µM (highest dose often 57.5 µM), inactives show top-dose activity change, negative = inhibition, usual class: inhibitors; AID 504937; placental ASM, HMU-PC fluorogenic substrate, 60 min; P17405; hit rate 0.006% among 340,000; also: potency is read from the fitted curve at half-maximal effect
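Human placenta-derived ASM enzyme was preincubated with compound for 10 minutes at room temperature, then given fluorogenic substrate HMU-PC0 (9 uM final) for 60 minutes at 37 °C; a pH 10 stop preceded fluorescence reading at Ex 386/Em 447 nm.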
CCT chaperon mod: cytosolic chaperonin activity modulation. purified chaperonin ATPase assay, HTRF ADP detection, 30 min. activity change, % (test concentration not listed), hits read low. hit rate 0.3% among 360,000. AID 651819; in the data active = activity change below about -30%; also: % is scaled to controls: 0 for no effect and ±100 for the full control effect
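Enzyme 40 or 20 nM (batch-dependent) in Tris pH 7.4/KCl/MgCl2/DTT; cpd 76 uM single point; ATP 10 uM; 30 min 37 °C; Transcreener ADP HTRF detection, 30 min RT; ratio 665/615.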
ALOX12 inh: inhibitors of human 12S-lipoxygenase ALOX12; hit rate 1.1% among 580,000; Potency, µM (highest dose often 108 µM), for inactives: at the top dose activity change, negative = inhibition, actives largely listed as inhibitors; AID 1671190; purified 12hLO, xylenol orange hydroperoxide absorbance; P18054; also: potency is read from the fitted curve at half-maximal effect; % is scaled to controls: 0 for no effect and ±100 for the full control effect
Target sequence (P18054 whole entry, looked up): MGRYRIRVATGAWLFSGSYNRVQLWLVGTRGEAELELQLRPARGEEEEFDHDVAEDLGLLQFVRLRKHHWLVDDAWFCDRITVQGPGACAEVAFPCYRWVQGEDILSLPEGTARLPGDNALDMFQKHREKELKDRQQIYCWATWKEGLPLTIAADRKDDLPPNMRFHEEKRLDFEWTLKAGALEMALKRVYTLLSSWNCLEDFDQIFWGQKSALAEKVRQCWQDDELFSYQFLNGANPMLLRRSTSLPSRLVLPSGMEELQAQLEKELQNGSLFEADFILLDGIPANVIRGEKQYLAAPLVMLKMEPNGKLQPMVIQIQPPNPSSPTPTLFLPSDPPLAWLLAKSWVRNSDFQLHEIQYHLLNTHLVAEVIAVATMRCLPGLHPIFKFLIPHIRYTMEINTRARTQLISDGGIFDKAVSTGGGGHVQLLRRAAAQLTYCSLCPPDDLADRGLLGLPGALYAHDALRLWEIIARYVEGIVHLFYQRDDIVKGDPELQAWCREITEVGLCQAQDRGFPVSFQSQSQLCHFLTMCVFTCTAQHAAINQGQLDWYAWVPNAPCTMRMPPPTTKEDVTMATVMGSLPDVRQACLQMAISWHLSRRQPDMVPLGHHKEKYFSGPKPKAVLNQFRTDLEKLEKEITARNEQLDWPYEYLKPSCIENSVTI
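Hydroperoxide product was detected by ferrous iron/xylenol orange as the 573 to 405 nm absorbance ratio. Arachidonic acid at 40 uM (final) was turned over for 30 min at room temperature by 150 nM human 12hLO, pH 7.0 Hepes buffer, after 15 min compound preincubation.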
* marks the source's active call; other numbers are inactive results; i = inactive; u = inconclusive; x = no result given; [ ] = dose if it differs, or a comment. Unless noted, calls follow the shape of the dose curve; as a rule, active = well fitted curve in the direction sought with a large enough effect; inconclusive = small, poorly fitted or top-dose-only effect, or another doubt; inactive = no such curve, though single readings can be large; an effect the other way counts as inactive or inconclusive.

SMILES	p53 reactivation	Mm-Cpn inhibitor	PINK1 modulator	S-ASM inh	CCT chaperon mod	ALOX12 inh
COc1ccc2c(c1)C1NC(=S)NC(C)(O2)C1C(=O)Nc1ccc(Cl)cc1 (configuration not stated)	-3.3%	0.2%	3.4%	x	-1.0	39.8µM*
CC/C(=N\NC(=O)c1nnn(-c2nonc2N)c1CN(C)c1ccccc1)c1ccccc1	5.2%	1.0%	-0.4%	0.8%	-67.1*	10.1%
Cc1ccc(NNC2CC(=O)N(c3cccc(Cl)c3)C2=O)cc1 (configuration not stated)	-5.4%	-0.5%	6.2%	-3.0%	-1.9	20µM*
Cc1ccccc1CC(=O)N(C)Cc1ccsc1	x	x	x	x	x	1.3%
COC(=O)NCC(c1ccco1)N1CCN(c2ccc(OC)cc2)CC1 (configuration not stated)	-1.0%	-0.8%	0.2%	1.4%	-0.4	-2.4%
Cc1cc(=O)oc2cc(OCC(=O)NCc3cccnc3)c(Cl)cc12	x	x	x	x	x	-3.3%
O=C(COC(=O)c1cccc([N+](=O)[O-])c1)Nc1ccc(Cl)cn1	u	2.1%	1.0%	1.5%	-42.0*	-21.6%
O=C1NC(=S)S/C1=C\c1cc(Cl)cc(Cl)c1O	x	x	1.5%	-12.5%	-1.8	44.7µM*
CCCCOC(=O)c1ccc(NC(=O)c2cc(=O)c3cc(C)ccc3o2)cc1	x	x	x	x	x	-2.7%
CCNC(=S)N/N=C(\C)c1cc2ccccc2o1	27.5%	-4.1%	-0.8%	-3.9%	-1.4	u
COc1ccc(C2=NOC(C(=O)NCc3ccc(F)cc3)C2)cc1OC (configuration not stated)	-6.6%	0.7%	2.82µM*	-2.2%	0.0	-24.9%
Cc1nc(NCc2ccc3c(c2)OCO3)c2oc3ccccc3c2n1	4.8%	-2.3%	-3.2%[38.3 µM]	-5.3%	0.2	22.4µM*
CC(C)CC(CNc1ccc2nnnn2n1)N1CCCC1 (configuration not stated)	x	x	x	x	x	-12.5%
COc1cc([N+](=O)[O-])cc(/C=C2/SC(=S)N(Cc3ccccc3)C2=O)c1O	-2.3%	-2.0%	35.5µM*	-10.3%	-1.3	15.8µM*
Nc1c(N(Cc2ccco2)C(=O)c2ccc(Br)cc2)c(=O)[nH]c(=O)n1Cc1ccccc1	6.2%	-1.8%	0.4%	0.3%	0.7	28.2µM*
CCc1ccc(CNCCNC(=O)c2ccco2)cc1	x	x	0.4%	3.0%	2.5	-20.1%
N#CC1=C(N)C(C#N)(C#N)[C@H](c2ccoc2)[C@H]2CN(Cc3ccccc3)CC=C12	25.7%	0.2%	u	i	-0.9	-11.1%
CC(=O)c1ccc(OCCCC(=O)Nc2ccc(Cl)c(S(=O)(=O)N3CCOCC3)c2)cc1	x	x	1.8%	-5.9%	-3.7	29.8%
COC(=O)c1c(C)[nH]c(C(=O)C(C)OC(=O)c2ccccc2F)c1C (configuration not stated)	x	x	x	x	x	12.2%
CCCCC1Cc2[nH]c(=S)[nH]c(=O)c2C(c2ccc(C(C)C)cc2)O1 (configuration not stated)	x	x	-0.8%	x	0.3	39.8µM*
Cc1ccc(C)c(NC(=S)NNC(=O)c2csc3c2CCCC3)c1	-8.4%	2.9%	3.8%[38.3 µM]	-0.9%	-0.4	u
COc1ccc2c3c([nH]c2c1)[C@@H](CO)N(Cc1ccccc1Cl)CC31CN(C(=O)C2CC2)C1	x	x	x	x	x	15.8µM*
O=C(CCCCCC(=O)N/N=C/c1cc2c(cc1[N+](=O)[O-])OCO2)N/N=C/c1cc2c(cc1[N+](=O)[O-])OCO2	x	x	x	x	x	29.3%
CC(NC(=O)c1ccc(Cl)c(S(=O)(=O)N2CCCC2)c1)c1cc2ccccc2o1 (configuration not stated)	x	x	x	x	x	-11.8%
COc1cc(/C=C/c2cc[n+](C)cc2)ccc1OCC(=O)Nc1ccc(Cl)c(Cl)c1	4.1%	-2.9%	u	76.0%	1.2	50.1µM*
Cc1ccc(N=c2ssnc2Cl)cc1	4.9%	0.1%	1.1%	-0.7%	1.3	1.58µM*
CC(C)(C)C(=O)Nc1cccc(NC(=O)Cc2ccccc2Cl)c1	x	x	x	x	x	-2.1%
N=C(N)c1cccc(OCc2cccnc2)c1	x	x	x	x	x	7.94µM*
